For orientation: Inhibition means the percentage by which the read-out fell short of the control.

In this assay the test system is HepG2. Description: GSK_TCMDC: Percent inhibition of human HepG2 cell line. Test compounds present at 10uM. Format: functional.
The compound `CN(C(=O)c1snnc1-c1ccccc1)C1CCN(CCCCCNC(=O)/C=C/c2ccc(Cl)c(Cl)c2)CC1` returned an Inhibition of 44%.

In the case of `O=C(Nc1ccc(Cl)c(C(F)(F)F)c1)c1ccc(C(=O)Nc2ccc(Cl)c(C(F)(F)F)c2)cc1`, the Inhibition is given as 9%.

On to `O=C(O)C(F)(F)F.O=S(=O)(NCCN1CCCC1)c1ccc(-c2ccc(CNC3Cc4ccccc4C3)cc2)cc1`, for which the Inhibition is given as 61%.

For the compound `COc1cc(N(Cc2ccccc2C)S(=O)(=O)Cc2ccccc2[N+](=O)[O-])c(OC)cc1Cl`, the Inhibition is reported as 16%.

Regarding `COc1ccc2nccc([C@@H](O)CN3CCC(NC(=O)c4cc5ccccc5[nH]4)CC3)c2c1.CS(=O)(=O)O`, the Inhibition stood at 19%.

As for `Cc1ccc(O)c(CN2CCCC(COC(c3ccc(F)cc3)c3ccc(F)cc3)C2)c1` (centres undefined), the Inhibition was 19%.

`CN(C)Cc1ccc2cc(NC(=O)c3ccc(-c4ccc(Cl)cc4)cc3)ccc2n1.O=C(O)C(F)(F)F` had an Inhibition of 60%.

`COc1cccc(C(=O)Nc2nc3c(s2)CCN(Cc2ccccc2N2CCNCC2)CC3)c1.O=C(O)C(F)(F)F` displayed an Inhibition of 7%.

For the compound `Cc1cccc2nc(-c3cccc(-c4ccc(CN5CCC(C(N)=O)CC5)cc4)c3)[nH]c12.O=C(O)C(F)(F)F`, the Inhibition was found to be 0%.

For the compound `C[C@@H](NC(=O)NC(CCN1CCC2(CC1)CN(S(C)(=O)=O)c1ccccc12)c1ccc(Cl)c(Cl)c1)c1ccccc1` (some centres undefined), the Inhibition is 15%.

With `CC(=O)Nc1ncc(C(=O)Nc2ccc(-c3cccc(-c4nc5cc(C(F)(F)F)ccc5[nH]4)c3)cc2)s1`, the Inhibition is given as 79%.

`COc1cc(C2=NN(S(=O)(=O)c3c(Cl)cc(Cl)cc3Cl)CCCC2)ccc1Cl` had an Inhibition of 3%.

With `CCC1CCCCN1S(=O)(=O)c1ccc(NC(=O)c2cc(C)on2)cc1` (centres undefined), the Inhibition was 0%.

Regarding `ON=C(c1nc2ccccc2[nH]1)c1nc2ccccc2[nH]1`, the Inhibition is 36%.

For `O=c1cc(NCCC(CNCc2cc3ccccc3o2)NCc2cc(Br)cc(Br)c2)[nH]c2ccccc12` (centres undefined), the Inhibition was 6%.

On to `COc1ccc(CNCc2ccccc2)cc1-c1cccc(S(=O)(=O)NCCN2CCCC2)c1.O=C(O)C(F)(F)F`, for which the Inhibition is 37%.

As for `N#Cc1ccc(CN2CCC(Oc3ccc(NC(=O)c4cccs4)cc3)C2)cc1.O=C(O)C(F)(F)F` (centres undefined), the Inhibition turned out to be 5%.

`CCOc1cc(Cl)c(C(C)NC(=O)c2ccccc2)cc1OCC` (centres undefined) showed an Inhibition of 0%.

For the compound `Cc1ccc(C)c2sc(N(CCCn3ccnc3)C(=O)c3ccco3)nc12.Cl`, the Inhibition came to 28%.

`CCC1(CC)N=C(N)N=C(N)C1c1ccc(Cl)c(Cl)c1.Cl` (centres undefined) came in with an Inhibition of 0%.

Compound `COc1ccc2nc(/N=C3\NC(c4ccccn4)(c4ccccn4)C(=O)N3C)[nH]c2c1` gave an Inhibition of 65%.

For `O=C(O)C(F)(F)F.O=[N+]([O-])c1cccc(CNC2CCN(Cc3ccc(-c4ccccc4)cc3)CC2)c1`, the Inhibition is reported as 25%.

As to `CCC(=O)Oc1ccc(NC(=O)c2cccc(OC)c2)cc1`, the Inhibition stood at 17%.

Turning to `CN1CCN(Cc2ccc(-c3ccc4c(Nc5cc(O)c(Cl)cc5F)ccnc4c3)o2)CC1`, the Inhibition is 2%.

For the compound `CCOc1cc(C(C)C)ccc1N1CCN(CCCCNC(=O)c2ccc(NC(=O)c3ccc(Cl)cc3)cc2)CC1`, the Inhibition was 28%.

The compound `Cc1ccc(Cc2c(N)nc3nc(N)nc(N)c3c2C)cc1.Cl` yielded an Inhibition of 59%.

`NC1=Nc2ccc(Cl)cc2C1(O)c1ccccc1` (centres undefined) yielded an Inhibition of 0%.

On to `C=CCc1cc(Br)ccc1OCCCOc1c(N)nc(N)nc1N.Cl`, for which the Inhibition worked out at 47%.

The compound `CC(C)CNCc1ccc(-c2cccc(CN(CCCN3CCN(C)CC3)C(=O)/C=C/c3ccccc3)c2)cc1.O=C(O)C(F)(F)F` had an Inhibition of 43%.

Compound `COc1ccc(-c2nc(NC(=O)COc3ccc(C(C)=O)cc3)sc2C)cc1` returned an Inhibition of 0%.

As to `O=C(Nc1ccc(C(F)(F)F)cc1)c1cccc(S(=O)(=O)NC2CCN(Cc3ccccc3)C2)c1.O=C(O)C(F)(F)F` (centres undefined), the Inhibition turned out to be 39%.

Take `O=C(Cn1c(SCc2cccc(F)c2F)cc(=O)c2ccccc21)N(CCN1CCCCC1)Cc1ccc(-c2ccc(C(F)(F)F)cc2)cc1.O=C(O)C(O)C(O)C(=O)O`: the Inhibition is 41%.

`CC(C)CCN1CCCN(Cc2ccc(C(=O)Nc3ccc(C(C)(C)C)cc3)cc2)CC1.O=C(O)C(F)(F)F` showed an Inhibition of 49%.

`NS(=O)(=O)c1cccc(-c2ccc3nccc(-c4cccc(S(N)(=O)=O)c4)c3c2)c1` returned an Inhibition of 40%.

In turn, `COc1ccc(CNC2Cc3ccccc3C2)cc1-c1ccc(S(=O)(=O)NCCc2ccccn2)s1.O=C(O)C(F)(F)F` yielded an Inhibition of 11%.

`Cl.O=c1ccc2ncc(Cl)c3c2n1CC3CN1CCC(NCc2cc3c(cn2)OCCO3)CC1` (centres undefined) had an Inhibition of 27%.

The compound `COc1ccc(Oc2cnc(N)nc2N)c(C(C)C)c1` came in with an Inhibition of 58%.

The compound `CC1(C)NC(N)=NC(=N)N1OCOc1ccc(Cl)cc1.Cl` gave an Inhibition of 68%.

In turn, `O=C(Nc1nc2cc(S(=O)(=O)NCCc3ccc(F)cc3)ccc2n1CCCn1ccnc1)c1ccc(Cl)cc1.O=C(O)C(F)(F)F` returned an Inhibition of 18%.
